Laboratory results published in PubChem BioAssay (NCATS).
Unmarked numbers belong to inactive results. Inconclusive results are not listed. Where a call stands in place of a potency, no number is given. The source made the active and inactive calls. Unless noted, calls follow the shape of the full dose curve.

How the values were obtained:
[1] = target: Cytochrome P450 1A2 (Homo sapiens) (UniProt P05177); assay: p450-cyp1a2 (AID 410); also: potency is read from the fitted curve at half-maximal effect
Outline: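 Inhibition was calculated relative to 57 uM furafylline (full inhibition). The reaction used human CYP1A2 at 20nM with Luciferin-ME at its Km, 100uM, driven by an NADPH-regenerating system for 60 min at room temperature.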

[2] = target: Glucocorticoid receptor (Homo sapiens) (UniProt P04150); assay: GR-EFC Redistribution (AID 451); settings: CHO-K1 GR-EFC translocation, beta-gal luminescence, 2 h; also: potency is read from the fitted curve at half-maximal effect
Outline: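 CHO-K1 cells expressing nuclear EA and GR-ED fragments of b-gal; compounds titrated up to 46 uM final, 2 h at 37 C. GR nuclear translocation read as complemented b-gal luminescence after 1 h RT detection.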

[3] = target: Mitogen-activated protein kinase 10 (Mus musculus) (UniProt Q61831); assay: JNK3 AlphaScreen Assay (AID 530; active = well fitted curve in either direction with a large enough effect, not every such curve was filed as active;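 also: kinase came from lysate of stimulated human HepG2 cells; signal reports phosphorylation of biotinylated GST-cJun 1-79 at Ser73 with 10 µM ATP; series mostly up to about 57 µM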)
Outline: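 qHTS format: compounds tested as titrations against IL-1beta/TNF-alpha-activated HepG2 lysate JNK3 with biotin-GST-cJun substrate and 10 uM ATP at room temperature. Loss of anti-phospho-cJun AlphaScreen signal indicates inhibition.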

[4] = target: 3',5'-cyclic-AMP phosphodiesterase 4B (Homo sapiens) (UniProt Q07343); assay: qHTS Assay for Inhibitors of PDE-IV (AID 607; active = well fitted activation curve with a large enough effect in the main read-out, with a control signal flat, not every such curve was filed as active)
Outline: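 HEK293 ACTOne cells with CNG channel (1000/well), endogenous PDE4; membrane potential dye, compounds up to 22.9 uM final. Fluorescence Ex 535/Em 590; RO 20-1724 (100 uM final) as reference.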

[5] = target: Cytochrome P450 2D6 (Homo sapiens) (UniProt P10635); assay: qHTS Assay for Inhibitors and Substrates of Cytochrome P450 2D6 (AID 891; active = well fitted inhibition curve with a large enough effect;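 also: luciferin methyl ether substrate demethylated by CYP2D6 with NADPH regeneration; nearly all actives have a fitted effect of over 60% in size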)
Outline: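 Human CYP2D6 (5 nM) with 30 uM Luciferin-ME EGE (at Km) in 100 mM KPO4, compound preincubated 10 min, then NADPH regeneration system for 60 min at room temperature. Luciferin read by luminescence; normalized to 1.43 uM quinidine.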

[6] = target: Cytochrome P450 2C19 (Homo sapiens) (UniProt P33261); assay: qHTS Assay for Inhibitors and Substrates of Cytochrome P450 2C19 (AID 899; active = well fitted inhibition curve with a large enough effect; also: nearly all actives have a fitted effect of over 60% in size)
Outline: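 5 nM human CYP2C19 with 10uM Luciferin-H EGE (at KM) in 50mM KPO4, compound preincubated 10 min at 37C, then NADPH regeneration for 60 min at 37C. Luciferin read by luminescence after detection reagent; normalized to 57uM ketoconazole as full inhibition.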

[7] = target: Cytochrome P450 2C9 (Homo sapiens) (UniProt P11712); assay: qHTS Assay for Inhibitors and Substrates of Cytochrome P450 2C9 (AID 883; active = well fitted inhibition curve with a large enough effect; also: nearly all actives have a fitted effect of over 60% in size)
Outline: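 Human CYP2C9 (10nM) with Luciferin-H at 100uM (its KM) in 25mM KPO4; compound preincubated 10 min at 37C, then NADPH regeneration for 60 min at 37C. Luciferin read by luminescence after detection reagent; normalized to 57uM sulphaphenazole as full inhibition.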

Chain of Cytochrome P450 2D6 (Homo sapiens) (P10635 whole entry, looked up): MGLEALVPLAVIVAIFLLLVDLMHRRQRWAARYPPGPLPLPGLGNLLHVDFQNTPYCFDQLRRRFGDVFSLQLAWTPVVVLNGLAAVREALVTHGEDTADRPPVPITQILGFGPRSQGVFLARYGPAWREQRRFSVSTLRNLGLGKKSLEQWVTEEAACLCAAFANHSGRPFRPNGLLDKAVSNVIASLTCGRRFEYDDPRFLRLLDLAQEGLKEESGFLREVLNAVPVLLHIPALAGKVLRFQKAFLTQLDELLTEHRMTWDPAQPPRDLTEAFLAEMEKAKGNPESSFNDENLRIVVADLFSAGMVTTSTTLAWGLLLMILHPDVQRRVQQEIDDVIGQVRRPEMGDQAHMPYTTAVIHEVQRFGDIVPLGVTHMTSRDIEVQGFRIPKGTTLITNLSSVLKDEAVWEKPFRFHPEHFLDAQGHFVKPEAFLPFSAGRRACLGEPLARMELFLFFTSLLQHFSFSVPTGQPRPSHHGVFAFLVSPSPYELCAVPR
Chain of 3',5'-cyclic-AMP phosphodiesterase 4B (Homo sapiens) (Q07343 whole entry, looked up): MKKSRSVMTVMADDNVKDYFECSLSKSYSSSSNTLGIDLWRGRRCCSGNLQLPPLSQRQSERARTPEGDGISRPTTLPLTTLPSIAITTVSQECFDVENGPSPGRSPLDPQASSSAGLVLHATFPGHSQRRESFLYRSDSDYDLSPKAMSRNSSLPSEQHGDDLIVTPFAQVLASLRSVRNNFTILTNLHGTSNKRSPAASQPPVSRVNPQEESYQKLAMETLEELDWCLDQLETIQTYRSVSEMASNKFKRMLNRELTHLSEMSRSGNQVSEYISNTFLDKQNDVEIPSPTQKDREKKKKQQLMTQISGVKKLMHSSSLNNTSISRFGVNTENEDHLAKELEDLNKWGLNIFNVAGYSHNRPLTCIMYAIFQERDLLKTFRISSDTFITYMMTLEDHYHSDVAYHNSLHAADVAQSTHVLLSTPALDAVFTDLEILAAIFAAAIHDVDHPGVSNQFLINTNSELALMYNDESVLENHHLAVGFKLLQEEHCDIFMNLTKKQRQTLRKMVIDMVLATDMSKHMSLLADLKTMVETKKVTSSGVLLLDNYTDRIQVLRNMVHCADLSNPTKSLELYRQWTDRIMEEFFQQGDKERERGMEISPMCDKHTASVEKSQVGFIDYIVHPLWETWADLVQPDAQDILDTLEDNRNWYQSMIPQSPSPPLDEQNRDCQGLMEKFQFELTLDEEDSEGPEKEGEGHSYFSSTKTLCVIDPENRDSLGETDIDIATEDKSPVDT
Chain of Cytochrome P450 1A2 (Homo sapiens) (P05177 whole entry, looked up): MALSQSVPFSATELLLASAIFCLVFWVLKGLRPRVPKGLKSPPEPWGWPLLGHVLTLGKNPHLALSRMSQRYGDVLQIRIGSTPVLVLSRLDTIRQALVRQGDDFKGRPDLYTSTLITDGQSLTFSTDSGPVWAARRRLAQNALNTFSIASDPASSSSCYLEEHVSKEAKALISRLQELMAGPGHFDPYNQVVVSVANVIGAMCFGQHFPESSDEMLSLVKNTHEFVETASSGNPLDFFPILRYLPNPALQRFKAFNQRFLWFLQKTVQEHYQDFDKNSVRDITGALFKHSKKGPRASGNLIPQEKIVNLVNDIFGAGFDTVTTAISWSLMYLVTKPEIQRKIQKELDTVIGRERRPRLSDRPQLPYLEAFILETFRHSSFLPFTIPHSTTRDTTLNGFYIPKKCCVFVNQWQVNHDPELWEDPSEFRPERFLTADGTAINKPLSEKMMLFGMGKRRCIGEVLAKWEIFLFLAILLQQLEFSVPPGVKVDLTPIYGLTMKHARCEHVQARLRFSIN
Chain of Cytochrome P450 2C19 (Homo sapiens) (P33261 whole entry, looked up): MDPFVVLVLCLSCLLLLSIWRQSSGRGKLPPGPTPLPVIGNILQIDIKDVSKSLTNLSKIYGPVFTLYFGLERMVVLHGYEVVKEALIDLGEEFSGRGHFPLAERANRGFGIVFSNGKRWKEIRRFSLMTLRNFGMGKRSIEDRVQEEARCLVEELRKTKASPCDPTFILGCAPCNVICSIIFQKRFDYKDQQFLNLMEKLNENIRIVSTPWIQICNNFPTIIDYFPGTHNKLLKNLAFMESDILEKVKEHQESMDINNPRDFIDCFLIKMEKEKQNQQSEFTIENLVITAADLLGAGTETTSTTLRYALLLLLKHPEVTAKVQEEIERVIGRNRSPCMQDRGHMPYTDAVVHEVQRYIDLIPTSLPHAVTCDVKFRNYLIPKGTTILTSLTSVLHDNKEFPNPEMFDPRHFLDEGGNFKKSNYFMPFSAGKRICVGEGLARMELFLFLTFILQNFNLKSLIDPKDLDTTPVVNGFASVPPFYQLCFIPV
Chain of Glucocorticoid receptor (Homo sapiens) (P04150 whole entry, looked up, the tested form may be a part): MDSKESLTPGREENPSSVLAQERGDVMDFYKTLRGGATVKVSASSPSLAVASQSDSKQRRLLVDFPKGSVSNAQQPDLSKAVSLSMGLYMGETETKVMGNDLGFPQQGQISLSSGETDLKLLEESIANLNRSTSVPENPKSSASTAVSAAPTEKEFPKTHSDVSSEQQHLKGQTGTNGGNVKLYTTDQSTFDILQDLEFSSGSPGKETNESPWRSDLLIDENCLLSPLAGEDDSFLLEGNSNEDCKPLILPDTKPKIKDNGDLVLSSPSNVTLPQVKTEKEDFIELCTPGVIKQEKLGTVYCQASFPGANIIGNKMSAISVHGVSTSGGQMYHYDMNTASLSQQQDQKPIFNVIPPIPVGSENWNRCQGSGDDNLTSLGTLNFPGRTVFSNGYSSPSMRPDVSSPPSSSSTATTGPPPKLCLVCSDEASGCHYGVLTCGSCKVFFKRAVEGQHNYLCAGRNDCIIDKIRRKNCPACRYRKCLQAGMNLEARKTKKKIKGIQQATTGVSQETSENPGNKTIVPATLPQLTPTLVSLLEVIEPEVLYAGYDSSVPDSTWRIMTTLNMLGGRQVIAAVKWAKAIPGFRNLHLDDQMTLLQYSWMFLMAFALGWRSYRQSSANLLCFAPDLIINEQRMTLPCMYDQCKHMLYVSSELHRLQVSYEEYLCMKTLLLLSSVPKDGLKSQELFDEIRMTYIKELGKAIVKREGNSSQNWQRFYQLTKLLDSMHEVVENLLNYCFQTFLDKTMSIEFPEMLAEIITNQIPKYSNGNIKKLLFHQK
Chain of Cytochrome P450 2C9 (Homo sapiens) (P11712 whole entry, looked up): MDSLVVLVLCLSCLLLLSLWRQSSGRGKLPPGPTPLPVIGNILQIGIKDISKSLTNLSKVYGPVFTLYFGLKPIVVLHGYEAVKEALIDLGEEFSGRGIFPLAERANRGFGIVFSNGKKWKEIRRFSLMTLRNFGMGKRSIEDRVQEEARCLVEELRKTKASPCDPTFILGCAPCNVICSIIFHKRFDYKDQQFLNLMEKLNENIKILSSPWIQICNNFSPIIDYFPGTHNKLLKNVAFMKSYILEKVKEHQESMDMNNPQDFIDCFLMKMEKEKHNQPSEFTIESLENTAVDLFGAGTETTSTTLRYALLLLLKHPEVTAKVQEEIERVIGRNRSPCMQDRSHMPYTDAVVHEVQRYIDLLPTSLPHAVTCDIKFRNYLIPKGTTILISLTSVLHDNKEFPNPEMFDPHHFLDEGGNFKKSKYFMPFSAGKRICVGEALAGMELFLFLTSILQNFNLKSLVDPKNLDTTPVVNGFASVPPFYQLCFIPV

Structure (SMILES)	Potency [1]	Potency [2] [µM]	Potency [3]	Potency [4]	Potency [5]	Potency [6]	Potency [7]
CC(C)C[C@@H](CC(=O)N[C@@H](CCC(=O)O)CC(=O)O)NC(=O)[C@@H]1CCCC[C@H]1NC(=O)C[C@@H](NC(=O)C[C@H](CO)NC(=O)[C@@H]1CNCC[C@H]1N)C(C)C	inactive	> 46	inactive	inactive	inactive	inactive	
NCCC[C@@H](CC(=O)N[C@@H]1CCNC[C@H]1C(=O)N[C@H](CC(=O)N[C@@H](CCC(=O)O)CC(=O)O)Cc1c[nH]c2ccccc12)NC(=O)C[C@H](CO)NC(=O)[C@@H]1CCCC[C@H]1N	inactive	> 46	inactive		inactive	inactive	inactive
CC(C)C[C@@H](CC(=O)N[C@@H](CCCN)CC(=O)N[C@@H]1CCCC[C@H]1C(=O)N[C@H](CC(=O)N[C@@H](CCC(=O)O)CC(=O)O)Cc1c[nH]c2ccccc12)NC(=O)[C@@H]1CCCC[C@H]1N	inactive	> 46		inactive		inactive	
CC(C)C[C@@H](CC(=O)N[C@@H](CCCN)CC(=O)N[C@@H]1CCNC[C@H]1C(=O)N[C@H](CC(=O)N[C@@H](CCC(=O)O)CC(=O)O)Cc1c[nH]c2ccccc12)NC(=O)[C@@H]1CCCC[C@H]1N	inactive	> 46	inactive	inactive	inactive	inactive	
CC(C)C[C@@H](CC(=O)N[C@@H](CCC(=O)O)CC(=O)O)NC(=O)[C@@H]1CCCC[C@H]1NC(=O)C[C@@H](NC(=O)C[C@H](Cc1c[nH]c2ccccc12)NC(=O)[C@@H]1CCCC[C@H]1N)C(C)C	inactive	> 46		inactive	inactive	inactive	inactive
CCC/C=C(\CCC)C(NC(=O)Oc1ccc(F)cc1)c1ccc(C(=O)OC)cc1 (configuration not stated)	inactive		inactive				
COCCn1c(C(=O)N2CCCC2)cc2c1C[C@H]1CN(C(=O)c3ccccc3)[C@@](Cc3ccc(F)cc3)(C(=O)OC)[C@@H]21	31.6 µM (active)		inactive				
